Here are results for 1 sequence from patent publication US20110177501, “BIOSENSOR FOR DETECTION AND VISUALISATION OF SINGLE-STRANDED DNA” (MEDICAL RESEARCH COUNCIL, published 2011).

This assay addresses 6-IATR-E. coli SSB (G26C) (Escherichia coli, UniProt P0AGE0 SEQ:1-177, G26C). The assay is described as follows: competition; stated only as similar result to IDCC-G26C. Particulars: tags: 6-IATR label on Cys26; chain copies: 4 (stated, tetramer); ssDNA.

In turn, “TTTTTTTTTTTTTTTTTTTTTTTTTTTTTTTTTTTTTTTTTTTTTTTTTTTTTTTTTTTTTTTTTTTTTT” came in with a binding signal of approximately 28 fold Kd vs unlabeled SSB.
